The panel holds about 79,000 compounds, 15% with a hit somewhere; the sample as a whole holds those more often. Activity calls are given as the source filed them. No stated cut-off is given here; in the data, active means growth inhibition above about 70%; inactive means the rest.
Experiments:
[1] = NCI Yeast Anticancer Drug Screen. Data for the rad52 strain (AID 147);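 further: 0% = growth of vehicle-treated control cultures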; settings: S. cerevisiae rad52 mutant growth inhibition, stronger effect = higher value
Outline: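 Screen used a yeast mutant impaired in DNA repair. After compound exposure, growth was measured. Values reflect inhibition compared with vehicle-treated cells.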

[2] = NCI Yeast Anticancer Drug Screen. Data for the wt1 strain (AID 149);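 further: 0% = growth of vehicle-treated wt1 cultures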; settings: S. cerevisiae wt1 strain (SPY 50644) growth inhibition, stronger effect = higher value
Outline: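 The wt1 strain was treated with compounds, and growth was compared with vehicle-treated cultures to give inhibition.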

[3] = NCI Yeast Anticancer Drug Screen. Data for the rad50EPP+ strain (AID 151);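 further: 0% = growth of vehicle-treated control cultures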; settings: S. cerevisiae rad50 mutant strain, stronger effect = higher value
Outline: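 Exposing the rad50EPP+ strain to each compound, growth was compared with vehicle-only cultures to give inhibition.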

[4] = NCI Yeast Anticancer Drug Screen. Data for the rad50 strain (AID 155);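 further: 0% = growth of vehicle-only cultures of the same strain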; settings: S. cerevisiae rad50 strain growth inhibition, stronger effect = higher value
Outline: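 Cells are treated with compound, grown, and their growth is then scored against vehicle-only cultures of the same repair-deficient yeast strain.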

[5] = NCI Yeast Anticancer Drug Screen. Data for the mec2-1 strain (AID 157); settings: S. cerevisiae mec2-1 strain, stronger effect = higher value
Outline: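 Readout is yeast growth inhibition, normalised to vehicle-treated controls, in the mec2-1 strain exposed to compound.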

[6] = NCI Yeast Anticancer Drug Screen. Data for the rad14 strain (AID 159);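 further: 0% = growth of vehicle-treated control cultures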; settings: S. cerevisiae rad14 strain growth inhibition, stronger effect = higher value
Outline: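 Readout: yeast growth inhibition, referenced to vehicle-only cultures. Strain bears a defined alteration in DNA damage repair.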

[7] = NCI Yeast Anticancer Drug Screen. Data for the sgs1 mgt1 strain (AID 161);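 further: 0% = growth of cultures given vehicle only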; settings: S. cerevisiae sgs1 mgt1 strain, stronger effect = higher value
Outline: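 Yeast cells carrying a defined DNA-repair defect were exposed to test compounds. Growth inhibition was measured relative to vehicle-treated controls.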

[8] = NCI Yeast Anticancer Drug Screen. Data for the CLN2oe strain (AID 163);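 further: 0% = growth of vehicle-only control cultures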; settings: S. cerevisiae CLN2oe strain, stronger effect = higher value
Outline: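 Values reflect how much compound exposure reduced yeast growth, referenced to vehicle-exposed cells. Assay organism is a strain with a defined genetic change affecting cell-cycle control.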

[9] = NCI Yeast Anticancer Drug Screen. Data for the cln2 rad14 strain (AID 165);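 further: 0% = growth equal to vehicle treated cultures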; settings: S. cerevisiae cln2 rad14 strain, stronger effect = higher value
Outline: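 Relative to vehicle controls, growth inhibition of compound-treated cln2 rad14 yeast was recorded.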

[10] = NCI Yeast Anticancer Drug Screen. Data for the bub3 strain (AID 167); settings: S. cerevisiae bub3 mutant strain, stronger effect = higher value
Outline: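 Part of a panel of yeast mutants defective in DNA damage repair or cell cycle regulation. Each strain is grown with compound, and inhibition is calculated relative to solvent-treated cultures.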

[11] = NCI Yeast Anticancer Drug Screen. Data for the wt2 strain (AID 169);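 further: 0% = growth of vehicle-treated yeast cultures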; settings: S. cerevisiae wt2 strain growth inhibition, stronger effect = higher value
Outline: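 Values express reduction in yeast growth under compound treatment, referenced to vehicle-treated cells.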

[12] = NCI Yeast Anticancer Drug Screen. Data for the mlh1 strain (AID 171);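 further: 0% = growth of vehicle-treated control cultures of the same strain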; settings: S. cerevisiae mlh1 strain growth inhibition, stronger effect = higher value
Outline: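 Steps: expose the defined-mutant yeast strain to compound; expose a parallel culture to vehicle; measure growth; express compound effect as inhibition relative to the vehicle culture.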

[13] = NCI Yeast Anticancer Drug Screen. Data for the sgs1 strain (AID 173);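 further: 0% = growth of vehicle-only control cultures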; settings: S. cerevisiae sgs1 mutant, stronger effect = higher value
Outline: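 Treat defined-mutant yeast with compound; measure growth; calculate inhibition relative to vehicle-treated cells.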

[14] = NCI Yeast Anticancer Drug Screen. Data for the mlh1 rad18 strain (AID 175); settings: S. cerevisiae mlh1 rad18 strain growth inhibition, stronger effect = higher value
Outline: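 Test agents were incubated with a yeast strain of defined genotype (DNA damage repair defect). Inhibition of growth was derived by comparison with vehicle-exposed cultures.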

[15] = NCI Yeast Anticancer Drug Screen. Data for the rad18 strain (AID 177); settings: S. cerevisiae rad18 mutant growth inhibition, stronger effect = higher value
Outline: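 A genetically defined yeast mutant impaired in DNA damage repair was treated with test compounds, then its growth was measured against cultures receiving vehicle alone.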

[16] = at 5.0 µM (retest, dose inferred, filed as 0.5)
[17] = at 50.0 µM (retest, dose inferred, filed as 5.0)

Measured: growth inhibition

CC/C(=C(\c1ccccc1)c1ccc(OCC[N+](C)(C)C)cc1)c1ccccc1
inactive: [1]; at 1.2 µM 0% | [1]; at 3.7 µM 68% | [2]; at 1.2 µM -4% | [2]; at 3.7 µM 12% | [3]; at 1.2 µM 3% | [3]; at 3.7 µM 18% | [4]; at 1.2 µM 7% | [5]; at 1.2 µM -6% | [5]; at 3.7 µM 33% | [5]; [16] 31% | [5]; [17] 31% | [6]; at 1.2 µM 0% | [8]; at 1.2 µM -7% | [8]; at 3.7 µM 10% | [9]; [16] 21% | [9]; [17] 21% | [10]; at 1.2 µM -3% | [10]; at 3.7 µM 36% | [10]; [16] 22% | [10]; [17] 22% | [11]; at 1.2 µM -2% | [11]; at 3.7 µM 55% | [12]; at 1.2 µM -7% | [13]; at 1.2 µM -7% | [13]; at 3.7 µM 65% | [14]; [16] 27% | [14]; [17] 27% | [15]; at 1.2 µM 3%
active: [1]; at 11.0 µM 99% | [1]; at 33.0 µM 99% | [1]; at 100.0 µM 99% | [2]; at 11.0 µM 98% | [2]; at 33.0 µM 99% | [2]; at 100.0 µM 99% | [3]; at 11.0 µM 94% | [3]; at 33.0 µM 98% | [3]; at 100.0 µM 99% | [4]; at 3.7 µM 85% | [4]; [16] 70% | [4]; at 11.0 µM 97% | [4]; at 33.0 µM 98% | [4]; [17] 70% | [4]; at 50.0 µM 90% | [4]; at 100.0 µM 99% | [5]; at 11.0 µM 99% | [5]; at 33.0 µM 99% | [5]; at 50.0 µM 93% | [5]; at 100.0 µM 99% | [6]; at 3.7 µM 88% | [6]; at 11.0 µM 99% | [6]; at 33.0 µM 99% | [6]; at 100.0 µM 99% | [7]; [16] 74% | [7]; [17] 74% | [7]; at 50.0 µM 91.3% | [8]; at 11.0 µM 98% | [8]; at 33.0 µM 99% | [8]; at 100.0 µM 99% | [9]; at 50.0 µM 91% | [10]; at 11.0 µM 99% | [10]; at 33.0 µM 99% | [10]; at 50.0 µM 91.5% | [10]; at 100.0 µM 99% | [11]; at 11.0 µM 99% | [11]; at 33.0 µM 99% | [11]; at 100.0 µM 99% | [12]; at 3.7 µM 70% | [12]; at 11.0 µM 99% | [12]; at 33.0 µM 99% | [12]; at 100.0 µM 99% | [13]; at 11.0 µM 99% | [13]; at 33.0 µM 99% | [13]; at 100.0 µM 99% | [14]; at 50.0 µM 90.1% | [15]; at 3.7 µM 86% | [15]; at 11.0 µM 99% | [15]; at 33.0 µM 99% | [15]; at 100.0 µM 99%

From PubChem BioAssay (NCI)
